Our source for the inhibition values is PubChem BioAssay AID2013 (Sanford-Burnham Center for Chemical Genomics, 2009).

One may read the inhibition as the drop in the measured response relative to a control, in per cent.

The campaign covered roughly 290,000 compounds. About 370 (0.13%) were called active.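 Rule for the calls: active = spots per cell inhibited over 60%, with over 100 cells counted and total cytoplasm intensity under 500,000; inconclusive = wells with under 100 cells, flagged as likely toxic; inactive = the rest.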 Many of the other results were omitted from the sample, so actives are more common in it than they were. Potency and affinity values are given separately.

The target in the test is G-protein coupled receptor 55 (Homo sapiens) (UniProt Q9Y2T6). Briefly: GPR55 antagonists blocking LPI-driven arrestin recruitment, primary screen, imaging, U2OS, beta-arrestin-GFP, LPI agonist (AID 2013).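 Note: U2OS cells stably carrying GPR55 and arrestin-GFP stimulated by 5 µM LPI near EC80; imaged beta-arrestin-GFP aggregate spots per cell after agonist stimulation; plate controls were LPI-stimulated DMSO wells for no effect and DMSO wells without LPI for full effect.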 As to conditions: U2OS GPR55 beta-arrestin-GFP translocation imaging, LPI antagonism; at 10 µM; hits give high values. A general note: Arrestin recruitment assays detect the binding of arrestin to an activated receptor.
G-protein coupled receptor 55 (Homo sapiens), sequence (Q9Y2T6 whole entry, looked up): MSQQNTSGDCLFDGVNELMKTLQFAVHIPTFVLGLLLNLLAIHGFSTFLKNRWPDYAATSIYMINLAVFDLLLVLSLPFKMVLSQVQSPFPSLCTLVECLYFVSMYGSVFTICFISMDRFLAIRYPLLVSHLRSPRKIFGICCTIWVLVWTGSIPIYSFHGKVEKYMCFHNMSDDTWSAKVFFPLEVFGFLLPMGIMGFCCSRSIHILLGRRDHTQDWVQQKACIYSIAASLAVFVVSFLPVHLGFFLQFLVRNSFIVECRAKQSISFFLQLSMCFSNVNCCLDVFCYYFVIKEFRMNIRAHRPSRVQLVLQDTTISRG
Take `O=C(COc1cccc(C(F)(F)F)c1)N1CCN(c2ccc(O)cc2)CC1`: the inhibition was -7.2% (inactive).

In the case of `CCN(CC(O)Cn1c2ccccc2c2ccccc21)S(=O)(=O)c1ccc(C)cc1` (stereo not drawn), the inhibition was 22.4% (inactive).

Turning to `Cc1nc(N2CCOCC2)c(C#N)c2c1COC(C)(C)C2`, the inhibition is -9% (inactive).

For the compound `CN(CC(=O)Nc1cccc(F)c1)C(=O)c1cc(S(=O)(=O)N(C)C)ccc1N1CCCC1`, the inhibition is 13.5% (inactive).

For `CC1=NOC(=O)/C1=C\c1ccc(-c2ccc(Cl)cc2Cl)o1`, the inhibition is 21% (inactive).

For `O=C(N1CCC(n2nc(-c3ccccc3)oc2=O)CC1)C1(c2ccccc2)CC1`, the inhibition was -6.7% (inactive).

For `CC(C)(C)N(Cc1cc2ccccc2[nH]c1=O)C(=O)c1cccc([N+](=O)[O-])c1`, the inhibition was -1.2% (inactive).

`CCCn1c2c(c(O)c(C(=O)Nc3ncccc3O)c1=O)CCCC2`: the inhibition was -10.6% (inactive).

`CCCC(=O)NC(c1ccccc1Cl)c1ccc2cccnc2c1O` (stereo not drawn): the inhibition was 11.4% (inactive).

For the compound `Cc1ccccc1-n1cc(CNC(=O)CCc2nnc(CCc3ccccc3)o2)cn1`, the inhibition is 9.1% (inactive).

Turning to `CCSc1nnc(-c2cccs2)o1`, the inhibition is -4.1% (inactive).

Take `CSc1ccccc1C(=O)NCc1cccnc1`: the inhibition was -2.4% (inactive).

With `Cc1cccc2c1CC(C)(C)NC2=C(C#N)C#N`, the inhibition was 5% (inactive).

Turning to `Cc1cc(C(F)(F)F)n(-c2nc(C(=O)N/N=C/c3ccc(F)cc3)cs2)n1`, the inhibition is -8.1% (inactive).

With `CC1=NN(c2ccccc2)C(=O)/C1=C/C=C/c1ccccc1`, the inhibition is 5.8% (inactive).

For the compound `COC(CNC(=O)c1ccc2c3c(onc13)-c1ccccc1C2=O)OC`, the inhibition was 99.4% (active).

Consider `CCN(c1ccccc1)S(=O)(=O)c1ccc(Cl)nc1`, for which the inhibition was -13.7% (inactive).

In the case of `O=C(CSc1nc2ccccc2c(=O)[nH]1)N1CCN(S(=O)(=O)c2ccccc2)CC1`, the inhibition is 2.8% (inactive).

Take `CC(C)(C)c1ccc(C(=O)Nc2ccc(O)c3c(=O)cc(-c4ccccc4Cl)oc23)cc1`: the inhibition was 18.3% (inactive).

For the compound `O=C(NC12CC3CC(CC(C3)C1)C2)c1ccc(Br)o1`, the inhibition is 13% (inactive).

Consider `Oc1ccccc1/C=N/n1cnnc1`, for which the inhibition is -8.4% (inactive).

Turning to `COc1cc(/C=C(/NC(=O)c2ccccc2)C(=O)N2CCOCC2)c([N+](=O)[O-])cc1OC`, the inhibition is 13.2% (inactive).

On to `COCCNC(=O)c1ccccc1NC(=O)CN(c1ccc2c(c1)OCO2)S(C)(=O)=O`, for which the inhibition is 6.3% (inactive).

Take `Oc1ccc(Nc2nc(-c3ccccc3F)nc3ccccc23)cc1`: the inhibition was 7.7% (inactive).

`C[C@H](NC(=O)c1[nH]cnc1C(=O)Nc1ccc(CNC(=O)OC(C)(C)C)cc1)C(=O)OCc1ccccc1`: the inhibition was 1.5% (inactive).

For the compound `COc1ccc(S(=O)(=O)NN(C)C)cc1N(C)S(=O)(=O)c1ccc(Cl)cc1`, the inhibition is 9.7% (inactive).

In the case of `N#CCC(=O)Nc1ccc(C(=O)OCC(=O)Nc2ccccc2-c2ccccc2)cc1`, the inhibition is 6.7% (inactive).

As for `Cn1ccnc1SCC(=O)N1CCc2ccccc21`, the inhibition was -2.6% (inactive).

For the compound `Cc1ccc(Cc2cnc(N3C(=N)SC(C)C3=O)s2)cc1` (stereo not drawn), the inhibition was 16.2% (inactive).

As for `CCOC(=O)N1CCC(=NNC(=O)Cn2ccc(C(F)(F)F)n2)CC1`, the inhibition was -11.4% (inactive).

Take `Cc1cc(C(=O)NCC(=O)O)c(C)o1`: the inhibition is 2.3% (inactive).

With `COc1ccccc1OC(=O)Nc1ccc(Cl)cc1`, the inhibition was 0.1% (inactive).

Take `CCCCOc1ccccc1NC(=O)c1ccc(=O)[nH]c1`: the inhibition was 2.2% (inactive).

With `O=C(CCCn1c(=S)[nH]c2cc3c(cc2c1=O)OCO3)N1CCN(c2ccccn2)CC1`, the inhibition is 10.5% (inactive).

For the compound `CC1CCCN(C(=O)Cn2nnc(-c3ccccc3F)n2)C1` (stereo not drawn), the inhibition is 4.4% (inactive).

As for `CC(C)C(=O)Nc1ccc(N2CCN(c3ccc(F)cc3)CC2)cc1`, the inhibition is 7.7% (inactive).

Take `COc1ccc(/C=C(\C#N)C(=O)NC(C)c2ccccc2)cc1O` (stereo not drawn): the inhibition is 4.5% (inactive).

On to `O=C(/C=C/c1ccco1)Nc1ccccc1N1CCOCC1`, for which the inhibition was 10.8% (inactive).

In the case of `COc1ccc(OCc2nnc(SCC(=O)Nc3ccccc3F)o2)cc1`, the inhibition was -6.5% (inactive).

With `C=CCN(C(=O)CNC(=O)c1ccco1)C(C(=O)NC1CCCCC1)c1ccc(OC)cc1` (stereo not drawn), the inhibition is -13.5% (inactive).

Regarding `CCOc1ccccc1NC(=O)NC1(C(=O)NCc2cccnc2)CCCCC1`, the inhibition was 3.3% (inactive).

As to `NC(=O)C1(N2CCCCC2)CCN(C2CC(=O)NC2=O)CC1` (stereo not drawn), the inhibition is 9.8% (inactive).

For `O=C(c1cccc(C(F)(F)F)c1)N1CCN(S(=O)(=O)c2ccc(Cl)s2)CC1`, the inhibition is 9.8% (inactive).

Regarding `CN1CCN(CCCNC(=O)c2ccc(/C=C3\Sc4ccccc4N(Cc4ccc(F)cc4)C3=O)cc2)CC1`, the inhibition was 6.1% (inactive).

Turning to `CCOc1ccc(NC(=O)c2ccccc2OCC(=O)c2ccc(C)cc2)cc1`, the inhibition is -16% (inactive).

Take `N=C1SCC(=O)N1c1ncc(Cc2ccccc2Cl)s1`: the inhibition was 38% (inactive).

Turning to `CNS(=O)(=O)c1ccc(Oc2ccc(S(=O)(=O)NC)cc2)cc1`, the inhibition is 19% (inactive).

Take `CCCNC(=O)c1nnsc1S(=O)(=O)c1ccc(Cl)cc1`: the inhibition was 31.8% (inactive).

Take `O=C(CCCn1c(=S)[nH]c2ccc(Br)cc2c1=O)N1CCN(c2ccccn2)CC1`: the inhibition was 60.6% (active).

Turning to `COc1ccc(NC(C)=O)cc1NC(=O)CN1CCN(C2c3ccccc3-c3ccccc32)CC1`, the inhibition was 100% (active).

For the compound `Oc1ccc(-c2n[nH]c(C(F)(F)F)c2-c2ccccc2)c(O)c1`, the inhibition is 20.9% (inactive).

For `COc1ccc[nH]c1=O`, the inhibition was 0.4% (inactive).

For the compound `CC(=O)NC1=NN(C(C)=O)C2(S1)C(=O)N(C(C)=O)c1ccc(C)cc12` (stereo not drawn), the inhibition was 7.7% (inactive).

Consider `O=C(O)CSc1nc2ccccc2n1-c1ccccc1`, for which the inhibition was 6.1% (inactive).

Regarding `Cc1c(C(=O)NCCN2CCCC(O)C2)oc2c(F)cccc12` (stereo not drawn), the inhibition is 26.6% (inactive).

In the case of `COc1ccc(Br)cc1/C=N/Nc1cccc(C(=O)O)c1`, the inhibition was 1% (inactive).

For the compound `CCN(CC)c1ncnc2scc(C3COc4ccccc4O3)c12` (stereo not drawn), the inhibition is 31% (inactive).

Turning to `O=C(O)CN=C(NS(=O)(=O)c1ccccc1)c1ccccc1`, the inhibition was 3.6% (inactive).

For `COc1cc(/C=C(\C#N)C(=O)NC2CCCCC2C)ccc1OS(=O)(=O)c1ccc(C)cc1` (stereo not drawn), the inhibition is 28.8% (inactive).

For `CN(C)c1cc(Nc2cccc(O)c2)c([N+](=O)[O-])c2nonc12`, the inhibition was -9.3% (inactive).

With `CC(C)(C)c1nn(-c2ccccc2)c2[nH]c(=O)c(CNc3ccc4c(c3)OCCO4)cc12`, the inhibition is 16.1% (inactive).

Consider `COc1ccc(C(CCN)c2ccc3c(c2)OCO3)cc1` (stereo not drawn), for which the inhibition is 12.6% (inactive).

Consider `COc1ccccc1-n1c(SCC(=O)Nc2cccc(C)c2)nc2c(c1=O)SCC2`, for which the inhibition was 0.7% (inactive).

`Cc1ccccc1N=Nc1c(C)[nH]n(C(N)=S)c1=O`: the inhibition is 93.2% (active).

For the compound `CCOc1ccc(Cl)cc1CSc1n[nH]c(C)n1`, the inhibition is -12.3% (inactive).

On to `Nc1nc(C23CC4CC(CC(Cl)(C4)C2)C3)cs1`, for which the inhibition was -9.3% (inactive).

Consider `OC(COc1cccc2ccccc12)CN1CCCC1` (stereo not drawn), for which the inhibition is -4.7% (inactive).

Regarding `CN(C)CC(C)(C)CNS(=O)(=O)c1ccc(Cl)s1`, the inhibition is 2.9% (inactive).

As to `O=C(COc1ccc(Br)cc1)NC(=S)Nc1ccccc1N1CCOCC1`, the inhibition is 0.7% (inactive).

Take `O=C(NNc1c(Cl)cccc1Cl)c1ccno1`: the inhibition is 5% (inactive).

With `N=c1c2c(-c3ccccc3)c(-c3ccccc3)n(Cc3ccco3)c2ncn1Cc1ccccc1`, the inhibition was 70.9% (active).

On to `Cc1cccc(N(CC(=O)N2CCN(C)CC2)S(=O)(=O)c2ccccc2)c1`, for which the inhibition was 9.1% (inactive).

For the compound `COC(=O)C1=C(C)N(Cc2ccc(OC)cc2)C(=O)/C1=C\c1ccco1`, the inhibition is 0.4% (inactive).

Take `COc1ccc(NC(=O)N2CCN(c3cccc(C(F)(F)F)c3)CC2)cc1`: the inhibition is 12.5% (inactive).

For `COc1ccc(-n2cc3c(-c4cccc(Br)c4)nnc(C)c3n2)cc1`, the inhibition is 45.1% (inactive).

For the compound `COC(=O)c1ccc2c(c1)C(C)(C)C(/C=C/c1ccccc1O)=[N+]2C`, the inhibition is 11.5% (inactive).

For the compound `O=S(=O)(Nc1ccc(Cc2ccncc2)cc1)c1ccc(Br)cc1`, the inhibition was 2.9% (inactive).

With `Cc1ccccc1C(=O)NC(=S)NCc1ccccc1`, the inhibition is 2.5% (inactive).

In the case of `Cc1c(C(=O)NC2CCCCC2C)oc2ccccc12` (stereo not drawn), the inhibition is 0.8% (inactive).

For `CCN1CC2=C(OC(N)=C(C#N)C2c2cccs2)/C(=C\c2cccs2)C1` (stereo not drawn), the inhibition is 13.2% (inactive).

As for `CCOC(=O)C1=C(C)NC(=O)NC1c1ccccc1Cl` (stereo not drawn), the inhibition is 14% (inactive).

Take `c1ccc(C(c2ccccn2)c2ccccn2)cc1`: the inhibition was 1.1% (inactive).

Take `CCCCOc1ccccc1NC(=O)c1ccco1`: the inhibition was 13.2% (inactive).

In the case of `COc1cccc2c1OCC(CN1CCN(Cc3ccccc3F)C(CCO)C1)=C2` (stereo not drawn), the inhibition is 8.5% (inactive).

In the case of `COc1ccc2cc(C(=O)CS(=O)(=O)c3ccccc3)c(=O)oc2c1`, the inhibition was -4.7% (inactive).

With `CC1(C(=O)N(Cc2ccccc2)Cc2ccccc2)CC1(Br)Br` (stereo not drawn), the inhibition is 80.9% (active).

For `Cn1c(=O)c2ccccc2n2c(CCl)nnc12`, the inhibition is 5.8% (inactive).

`COc1ccc(C)cc1NC(=O)CCNS(=O)(=O)c1cccc2nonc12`: the inhibition was 6.9% (inactive).

With `O=C(NCC(=O)N1CCC2(CC1)NCCc1[nH]cnc12)c1ccc2ccccc2c1`, the inhibition is 15.2% (inactive).

As for `O=C(CSc1nc2ccccc2s1)N1CCCCC1`, the inhibition is 7.6% (inactive).

In the case of `COc1ccc(-c2sc(Nc3ccccc3)n[n+]2C)c(C)c1C`, the inhibition is -7% (inactive).

With `NC(=NC(=O)c1ccccc1)N1CCN(C(c2ccccc2)c2ccccc2)CC1`, the inhibition is 22.5% (inactive).

On to `COc1cc(/C=C/C(=O)OCN2C(=O)c3ccccc3C2=O)ccc1OC(F)F`, for which the inhibition was 0.4% (inactive).
